Outcome and AC50 data for 40 compounds are collected here from PubChem BioAssay (EPA / NIEHS).

Activity calls are given as the source filed them. The calls were made as follows: active = hit-call score of the fitted dose curve at least 0.9, where 1 is the maximum; inactive = score below 0.9.

Read-out in this test: Plasminogen activator inhibitor-1 (PAI1), SERPINE1 (gene 5054)
The test is described as follows: BSK_hDFCGF_PAI1: BioMAP Diversity Plus: hDFCGF Assay for Plasminogen activator inhibitor-1 (PAI1) Biomarker Activity (AID 2283066). Particulars: primary human foreskin fibroblasts; actives raise or lower the signal. The protocol: BSK_hDFCGF is a cell-based, multiplexed-readout assay that uses foreskin fibroblast, a human skin primary cell, with measurements taken at 24 hours after chemical dosing in a 96-well plate.BSK_hDFCGF_PAI1 is an assay component measured in the BSK_hDFCGF assay. It measures PAI-1 antibody related to regulation of gene expression using ELISA technology.Data from the assay component BSK_hDFCGF_PAI1 was analyzed into 1 assay endpoint. This assay endpoint, BSK_hDFCGF_PAI1, was analyzed with bidirectional fitting relative to DMSO as the negative control and baseline of activity. Using a type of binding reporter, gain or loss-of-signal activity can be used to understand changes in the signaling as they relate to the gene SERPINE1. Furthermore, this assay endpoint can be referred to as a primary readout, because this assay has produced multiple assay endpoints where this one serves a signaling function. To generalize the intended target to other relatable targets, this assay endpoint is annotated to the cytokine intended target family, where the subfamily is plasmogen activator inhibitor.
The levels of cell surface (or secreted, indicated by the prefix "s") biomarker endpoints were measured by ELISA. Overt cytotoxicity to cells in confluent adherent cultures (all systems other than the BT system) was assessed by measuring total protein levels using sulforhodamine B (SRB) staining in parallel cultures at the time of biomarker measurements, indicated as SRB endpoints. For proliferation assays for adherent cell types, individual cell types are cultured at sub-confluence and relative cell numbers quantified by SRB staining at time points optimized for each system (48 h: 3C and CASM3C systems; 72 h: BT and HDF3CGF systems; 96 h: SAg system). SRB was performed by staining cells with 0.1% SRB after fixation with 10% TCA and reading wells at 560 nm.Viability and proliferation of PBMC (T cells) was quantified by Alamar Blue reduction for the SAg and BT systems. For PBMC viability (referred to as PBMC Cytotoxicity within the assay endpoint names), cells were plated (75,000/well in a 96-well plate) and then chemical samples added for 1 h before addition of activators, SEB and TSST-1 (20 ng/mL final concentration each). Cells were incubated for 90 h. Then, Alamar Blue (20 uL/well) (Invitrogen, Cat DAL1100) was added for 6 h, and the plates were read with a fluorescence microplate reader at 546/580 nm (excitation/emission). For PBMC proliferation, cells were plated and activated as above but incubated for only 16 h prior to addition of Alamar Blue. Plates were read after 6 h.
As for `CC(C)N(Cc1ccccc1)C(=O)C(C)(C)C`, the result was inactive.
With `COP(=S)(OC)SCN1C(=O)c2ccccc2C1=O`, the result was inactive.
On the same count and under the same terms, in the case of `Brc1ccc(Oc2ccccc2)cc1` it was “inactive”; in that of `OCCOCCO`, “inactive”.
In the case of `N#CC(Br)(Br)C(N)=O`, the result was inactive.
The same measure, in the same setting: next, `CCCCC(CC)COC(=O)c1ccc(C(=O)OCC(CC)CCCC)c(C(=O)OCC(CC)CCCC)c1` (stereo not given): “inactive”; `Cc1ccc([N+](=O)[O-])cc1`: “inactive”.
On the same count and under the same terms, in the case of `CCOc1cccc(C2(N3CCN(c4ccccc4)CC3)CCC(C)CC2)c1` (stereo not given) it was “inactive”.
Same read-out and setting: next, `CCCCCCCCCCCCCN1CC(C)OC(C)C1` (stereo not given): “inactive”.
As for `CCN(CC)N=O`, the outcome was inactive.
On to `CN(C)c1ccc(C(=O)c2ccc(N(C)C)cc2)cc1`, for which the outcome was inactive.
A word on the AC50: it is the concentration giving half of the maximal activity seen. Take `Clc1ccc(C(c2ccc(Cl)cc2)C(Cl)Cl)cc1`: the AC50 is 7.29 µM (active).
Consider `CCCCOC(=O)c1ccccc1C(=O)OCc1ccccc1`, for which the outcome was inactive.
In the case of `CO[C@@H]1[C@H](OC(=O)NC(=O)CCl)CC[C@]2(CO2)[C@H]1[C@@]1(C)O[C@@H]1CC=C(C)C`, the outcome was inactive.
In the case of `CCC(C)c1ccc(O)cc1` (stereo not given), the outcome was inactive.
`ClC1=C(Cl)C2(Cl)C3C(Cl)C=CC3C1(Cl)C2(Cl)Cl` (stereo not given): the AC50 is 9.78 µM (active).
On to `[As]#[In]`, for which the outcome was inactive.
`CCN(CC)CCO`: the result was inactive.
The same measure, in the same setting: in the case of `Clc1ccccc1Cl` it was “inactive”.
As for `CCC[CH2][Sn]([Cl])([CH2]CCC)[CH2]CCC`, the AC50 is 0.296 µM (active).
`CCCCCOC(=O)c1ccccc1C(=O)OCCCCC`: the result was inactive.
Turning to `Clc1ccc(C(c2ccc(Cl)cc2)C(Cl)(Cl)Cl)cc1`, the AC50 was 8.38 µM (active).
Take `[Cl-].[Cl-].[Hg+2]`: the AC50 is 12.2 µM (active).
Take `Nc1ccc([N+](=O)[O-])cc1`: the outcome was inactive.
Turning to `CCOC(=O)[C@]1(c2ccccc2)Oc2ccccc2[C@@H]1N`, the AC50 is 33.6 µM (active).
Consider `ClC1=C(Cl)[C@]2(Cl)[C@H]3[C@H]([C@@H]4C=C[C@H]3C4)[C@@]1(Cl)C2(Cl)Cl`, for which the AC50 is 10.7 µM (active).
With `CCCSC(=O)N(CCC)CCC`, the result was inactive.
Same read-out and setting: in the case of `[O-][Cl+]O` it was “inactive”.
`COC(=O)c1ccccc1N`: the result was inactive.
With `CCCCCCCCOC(=O)c1ccc(C(=O)OCCCCCCCC)c(C(=O)OCCCCCCCC)c1`, the result was inactive.
Still for that read-out and setting: next, `CCC12COCN1COC2`: “inactive”.
With `O=[N+]([O-])C(Br)(CO)CO`, the AC50 was 26.8 µM (active).
Take `ClCCOCCCl`: the outcome was inactive.
Same read-out and setting: in the case of `CN(C)C(=O)Nc1ccc(Cl)cc1` it was “inactive”.
On the same count and under the same terms, in the case of `Cc1cccc(N)c1N` it was “inactive”; in that of `CC(C)(O)c1cnn2c(-c3ccc(F)c(-c4c(F)cccc4C#N)c3)cnc2n1`, “inactive”.
Still for that read-out and setting: in the case of `CN(C)c1ccccc1` it was “inactive”.
With `Cc1ccc(N=C=O)cc1N=C=O`, the outcome was inactive.
On the same count and under the same terms, next, `O=Cc1ccco1`: “inactive”; `OCCCl`: “inactive”.
